What was measured:
[1] = system: Proto-oncogene tyrosine-protein kinase receptor Ret (Homo sapiens), P07949 [Y791F]; conditions: at 1 µM
[2] = target: Macrophage-stimulating protein receptor (Homo sapiens) (UniProt Q04912); conditions: at 0.1 µM
[3] = target: Macrophage-stimulating protein receptor (Homo sapiens) (UniProt Q04912); conditions: at 1 µM
[4] = target: Proto-oncogene tyrosine-protein kinase ROS (Homo sapiens) (UniProt P08922); conditions: at 0.1 µM
[5] = target: Proto-oncogene tyrosine-protein kinase ROS (Homo sapiens) (UniProt P08922); conditions: at 1 µM
[6] = target: Proto-oncogene tyrosine-protein kinase Src (Homo sapiens) (UniProt P12931); conditions: at 0.1 µM
Chain of Proto-oncogene tyrosine-protein kinase Src (Homo sapiens) (P12931 2-536 limits assumed): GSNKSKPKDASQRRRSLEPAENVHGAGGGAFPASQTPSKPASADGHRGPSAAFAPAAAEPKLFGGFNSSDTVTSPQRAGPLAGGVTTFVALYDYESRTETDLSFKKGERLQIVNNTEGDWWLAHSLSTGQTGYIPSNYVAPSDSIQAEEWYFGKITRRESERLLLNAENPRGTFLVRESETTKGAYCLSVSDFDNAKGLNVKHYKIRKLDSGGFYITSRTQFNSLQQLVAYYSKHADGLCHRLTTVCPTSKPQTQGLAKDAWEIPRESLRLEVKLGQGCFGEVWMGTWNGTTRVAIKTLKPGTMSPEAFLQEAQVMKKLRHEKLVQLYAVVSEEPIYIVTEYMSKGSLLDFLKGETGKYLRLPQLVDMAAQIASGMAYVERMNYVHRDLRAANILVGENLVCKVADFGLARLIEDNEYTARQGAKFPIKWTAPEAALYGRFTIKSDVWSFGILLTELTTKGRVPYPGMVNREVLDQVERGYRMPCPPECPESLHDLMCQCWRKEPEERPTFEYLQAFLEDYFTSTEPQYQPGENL

[7] = target: Proto-oncogene tyrosine-protein kinase Src (Homo sapiens) (UniProt P12931); conditions: at 1 µM
[8] = target: Tyrosine-protein kinase Srms (Homo sapiens) (UniProt Q9H3Y6); conditions: at 0.1 µM
Chain of Tyrosine-protein kinase Srms (Homo sapiens) (Q9H3Y6 whole entry): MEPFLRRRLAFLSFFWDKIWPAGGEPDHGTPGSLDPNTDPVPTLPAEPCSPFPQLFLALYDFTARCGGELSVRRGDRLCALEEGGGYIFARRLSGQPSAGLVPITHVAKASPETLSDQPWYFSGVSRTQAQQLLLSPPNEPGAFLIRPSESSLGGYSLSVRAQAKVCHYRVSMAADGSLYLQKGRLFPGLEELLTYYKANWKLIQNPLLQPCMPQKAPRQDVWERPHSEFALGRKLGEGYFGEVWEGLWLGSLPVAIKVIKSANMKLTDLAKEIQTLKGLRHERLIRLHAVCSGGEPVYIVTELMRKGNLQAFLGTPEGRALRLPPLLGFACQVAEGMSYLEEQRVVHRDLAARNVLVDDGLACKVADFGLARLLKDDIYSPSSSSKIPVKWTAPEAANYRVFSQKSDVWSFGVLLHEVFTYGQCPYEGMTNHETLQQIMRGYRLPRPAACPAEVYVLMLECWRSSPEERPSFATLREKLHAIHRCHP

[9] = target: Tyrosine-protein kinase Srms (Homo sapiens) (UniProt Q9H3Y6); conditions: at 1 µM
[10] = target: Tyrosine-protein kinase SYK (Homo sapiens) (UniProt P43405); conditions: at 0.1 µM
[11] = target: Tyrosine-protein kinase SYK (Homo sapiens) (UniProt P43405); conditions: at 1 µM
[12] = target: T1, Tyrosine-protein kinase Tec (Homo sapiens) (UniProt P42680); conditions: at 0.1 µM
T1 sequence (whole entry): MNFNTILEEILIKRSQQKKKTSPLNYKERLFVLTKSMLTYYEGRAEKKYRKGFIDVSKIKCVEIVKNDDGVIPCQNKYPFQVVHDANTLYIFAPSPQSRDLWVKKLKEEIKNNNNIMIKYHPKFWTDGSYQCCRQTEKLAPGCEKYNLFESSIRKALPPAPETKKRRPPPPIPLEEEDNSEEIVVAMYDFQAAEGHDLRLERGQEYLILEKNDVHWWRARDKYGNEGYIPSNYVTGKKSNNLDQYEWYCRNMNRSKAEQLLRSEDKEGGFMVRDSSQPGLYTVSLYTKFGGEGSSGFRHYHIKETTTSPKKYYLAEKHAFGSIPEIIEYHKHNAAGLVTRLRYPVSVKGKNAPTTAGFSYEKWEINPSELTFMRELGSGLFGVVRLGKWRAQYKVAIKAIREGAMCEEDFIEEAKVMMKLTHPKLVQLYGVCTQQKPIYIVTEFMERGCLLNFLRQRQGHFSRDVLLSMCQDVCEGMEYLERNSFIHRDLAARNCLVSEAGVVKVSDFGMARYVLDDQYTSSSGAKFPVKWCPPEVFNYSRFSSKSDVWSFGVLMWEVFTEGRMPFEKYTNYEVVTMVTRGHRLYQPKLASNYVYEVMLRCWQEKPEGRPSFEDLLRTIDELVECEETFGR

[13] = target: T1, Tyrosine-protein kinase Tec (Homo sapiens); conditions: at 1 µM
[14] = target: Angiopoietin-1 receptor (Homo sapiens) (UniProt Q02763); conditions: at 0.1 µM
[15] = target: Angiopoietin-1 receptor (Homo sapiens) (UniProt Q02763); conditions: at 1 µM
[16] = target: T2, Non-receptor tyrosine-protein kinase TNK1 (Homo sapiens) (UniProt Q13470); conditions: at 0.1 µM
T2 sequence (whole entry): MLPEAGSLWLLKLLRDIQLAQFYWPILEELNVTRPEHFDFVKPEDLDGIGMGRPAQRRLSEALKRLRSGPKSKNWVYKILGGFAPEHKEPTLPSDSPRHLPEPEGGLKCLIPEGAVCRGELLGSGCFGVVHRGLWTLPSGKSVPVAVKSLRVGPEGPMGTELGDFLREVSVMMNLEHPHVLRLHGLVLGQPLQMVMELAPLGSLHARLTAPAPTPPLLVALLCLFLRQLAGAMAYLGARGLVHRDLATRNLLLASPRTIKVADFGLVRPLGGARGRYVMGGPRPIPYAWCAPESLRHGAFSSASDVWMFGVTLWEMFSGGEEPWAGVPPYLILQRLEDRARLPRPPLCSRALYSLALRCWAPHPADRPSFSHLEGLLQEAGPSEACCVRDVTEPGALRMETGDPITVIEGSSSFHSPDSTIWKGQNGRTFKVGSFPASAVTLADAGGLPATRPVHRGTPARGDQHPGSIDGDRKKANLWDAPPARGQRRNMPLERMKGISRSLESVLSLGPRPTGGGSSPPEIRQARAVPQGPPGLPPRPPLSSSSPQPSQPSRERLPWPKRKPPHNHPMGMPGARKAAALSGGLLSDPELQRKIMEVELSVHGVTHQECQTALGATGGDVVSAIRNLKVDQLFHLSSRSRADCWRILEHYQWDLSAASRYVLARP

[17] = target: T2, Non-receptor tyrosine-protein kinase TNK1 (Homo sapiens); conditions: at 1 µM
[18] = target: Activated CDC42 kinase 1 (Homo sapiens) (UniProt Q07912); conditions: at 0.1 µM
[19] = target: Activated CDC42 kinase 1 (Homo sapiens) (UniProt Q07912); conditions: at 1 µM
[20] = target: High affinity nerve growth factor receptor (Homo sapiens) (UniProt P04629); conditions: at 0.1 µM;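 further: each value is a mean of replicate percent inhibition readings against TRKA kinase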
Chain of High affinity nerve growth factor receptor (Homo sapiens) (P04629 33-796 limits assumed): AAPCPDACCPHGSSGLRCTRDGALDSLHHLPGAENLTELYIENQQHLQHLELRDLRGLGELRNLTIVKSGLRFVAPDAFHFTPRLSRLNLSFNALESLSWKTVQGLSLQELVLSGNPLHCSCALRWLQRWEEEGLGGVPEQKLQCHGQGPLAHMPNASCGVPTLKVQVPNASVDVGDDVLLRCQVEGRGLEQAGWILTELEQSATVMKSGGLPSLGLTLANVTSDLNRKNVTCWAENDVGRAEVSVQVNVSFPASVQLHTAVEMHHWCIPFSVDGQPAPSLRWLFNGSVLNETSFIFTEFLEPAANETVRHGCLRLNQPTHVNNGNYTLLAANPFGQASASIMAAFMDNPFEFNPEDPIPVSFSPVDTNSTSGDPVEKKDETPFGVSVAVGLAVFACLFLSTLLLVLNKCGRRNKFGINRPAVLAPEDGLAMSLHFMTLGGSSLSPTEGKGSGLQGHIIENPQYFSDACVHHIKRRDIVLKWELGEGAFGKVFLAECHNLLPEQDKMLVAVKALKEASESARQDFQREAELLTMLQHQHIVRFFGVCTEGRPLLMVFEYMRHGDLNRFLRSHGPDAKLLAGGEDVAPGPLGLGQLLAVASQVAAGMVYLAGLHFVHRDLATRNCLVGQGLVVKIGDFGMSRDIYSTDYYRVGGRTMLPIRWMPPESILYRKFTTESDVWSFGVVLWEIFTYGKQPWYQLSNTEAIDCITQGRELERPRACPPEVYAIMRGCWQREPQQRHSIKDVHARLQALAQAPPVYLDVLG

Chain of Macrophage-stimulating protein receptor (Homo sapiens) (Q04912 25-304 limits assumed): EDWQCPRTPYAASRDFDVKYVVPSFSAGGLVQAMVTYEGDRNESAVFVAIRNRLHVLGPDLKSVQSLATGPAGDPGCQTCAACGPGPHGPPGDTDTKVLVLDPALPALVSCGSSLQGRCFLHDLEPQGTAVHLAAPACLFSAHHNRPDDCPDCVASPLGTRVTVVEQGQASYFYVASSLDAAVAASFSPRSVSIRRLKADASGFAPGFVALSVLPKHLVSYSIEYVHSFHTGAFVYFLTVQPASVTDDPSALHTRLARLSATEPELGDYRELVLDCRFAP
Chain of Macrophage-stimulating protein receptor (Homo sapiens) (Q04912 310-1400 limits assumed): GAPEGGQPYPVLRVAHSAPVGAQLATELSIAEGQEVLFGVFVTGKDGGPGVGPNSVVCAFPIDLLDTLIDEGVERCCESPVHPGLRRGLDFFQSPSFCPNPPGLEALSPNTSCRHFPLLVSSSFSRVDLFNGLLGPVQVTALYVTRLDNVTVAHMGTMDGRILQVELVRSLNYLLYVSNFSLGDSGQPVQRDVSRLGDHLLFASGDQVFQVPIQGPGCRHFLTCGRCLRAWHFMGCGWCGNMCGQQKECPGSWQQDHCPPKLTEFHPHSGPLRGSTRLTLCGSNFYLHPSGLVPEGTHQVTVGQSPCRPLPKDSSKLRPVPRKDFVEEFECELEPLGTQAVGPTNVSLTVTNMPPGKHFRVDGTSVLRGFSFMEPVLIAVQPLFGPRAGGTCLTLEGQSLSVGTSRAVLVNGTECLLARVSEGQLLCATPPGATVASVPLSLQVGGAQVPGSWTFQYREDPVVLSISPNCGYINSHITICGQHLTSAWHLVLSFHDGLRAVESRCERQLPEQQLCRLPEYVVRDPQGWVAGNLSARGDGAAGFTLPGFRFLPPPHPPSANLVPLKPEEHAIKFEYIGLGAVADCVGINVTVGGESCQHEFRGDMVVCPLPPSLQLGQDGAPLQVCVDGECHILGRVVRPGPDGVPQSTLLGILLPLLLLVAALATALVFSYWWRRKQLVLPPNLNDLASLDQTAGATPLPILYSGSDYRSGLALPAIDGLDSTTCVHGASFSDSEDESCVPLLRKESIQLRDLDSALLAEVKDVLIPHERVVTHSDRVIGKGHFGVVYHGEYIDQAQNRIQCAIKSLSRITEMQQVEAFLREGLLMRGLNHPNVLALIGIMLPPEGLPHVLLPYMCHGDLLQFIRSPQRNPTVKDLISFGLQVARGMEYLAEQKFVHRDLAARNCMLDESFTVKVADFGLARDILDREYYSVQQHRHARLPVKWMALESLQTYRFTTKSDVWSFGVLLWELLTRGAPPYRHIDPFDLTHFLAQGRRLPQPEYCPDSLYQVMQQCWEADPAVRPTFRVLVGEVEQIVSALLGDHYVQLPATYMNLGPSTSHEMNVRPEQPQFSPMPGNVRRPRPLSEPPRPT
Chain of Proto-oncogene tyrosine-protein kinase receptor Ret (Homo sapiens), P07949 [Y791F] (P07949 whole entry Y791F): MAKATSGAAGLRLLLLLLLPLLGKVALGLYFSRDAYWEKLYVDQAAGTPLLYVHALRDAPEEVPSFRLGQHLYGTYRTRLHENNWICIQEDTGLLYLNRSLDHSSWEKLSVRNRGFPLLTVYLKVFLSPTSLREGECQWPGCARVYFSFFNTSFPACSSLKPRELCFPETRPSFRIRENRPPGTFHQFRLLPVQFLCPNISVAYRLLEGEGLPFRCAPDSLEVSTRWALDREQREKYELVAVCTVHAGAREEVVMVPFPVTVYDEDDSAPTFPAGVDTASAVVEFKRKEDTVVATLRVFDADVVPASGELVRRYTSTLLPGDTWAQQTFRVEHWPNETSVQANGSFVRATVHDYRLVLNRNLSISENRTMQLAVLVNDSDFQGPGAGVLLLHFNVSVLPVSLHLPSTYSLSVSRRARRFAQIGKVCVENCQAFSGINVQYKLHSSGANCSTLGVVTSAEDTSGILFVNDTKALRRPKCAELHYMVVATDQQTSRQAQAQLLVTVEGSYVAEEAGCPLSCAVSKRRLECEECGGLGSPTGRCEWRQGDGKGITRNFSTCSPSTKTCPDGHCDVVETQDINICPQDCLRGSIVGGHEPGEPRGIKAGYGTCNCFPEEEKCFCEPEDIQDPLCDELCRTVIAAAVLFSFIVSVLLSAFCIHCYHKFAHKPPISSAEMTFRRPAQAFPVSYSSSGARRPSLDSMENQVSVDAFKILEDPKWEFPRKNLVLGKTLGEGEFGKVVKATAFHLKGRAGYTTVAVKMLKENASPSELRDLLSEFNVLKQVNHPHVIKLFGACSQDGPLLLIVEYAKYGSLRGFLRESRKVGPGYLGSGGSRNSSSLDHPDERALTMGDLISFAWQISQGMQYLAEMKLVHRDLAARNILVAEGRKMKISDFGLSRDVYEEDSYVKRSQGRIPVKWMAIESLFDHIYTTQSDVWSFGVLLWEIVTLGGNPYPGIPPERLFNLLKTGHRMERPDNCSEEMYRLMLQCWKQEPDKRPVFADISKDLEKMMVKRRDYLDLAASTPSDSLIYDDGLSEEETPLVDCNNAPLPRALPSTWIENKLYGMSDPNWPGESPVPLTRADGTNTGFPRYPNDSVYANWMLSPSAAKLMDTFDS

Row | SMILES | inhibition [1] | inhibition [2] | inhibition [3] | inhibition [4] | inhibition [5] | inhibition [6] | inhibition [7] | inhibition [8] | inhibition [9] | inhibition [10] | inhibition [11] | inhibition [12] | inhibition [13] | inhibition [14] | inhibition [15] | inhibition [16] | inhibition [17] | inhibition [18] | inhibition [19] | inhibition [20]
1 | CCn1c(-c2nonc2N)nc2cnc(Oc3cccc(NC(=O)c4ccc(OCCN5CCOCC5)cc4)c3)cc21 | 7.86% | 3.1% | 5% | 8.56% | 11% | 3.92% | 7.72% | -0.56% | -0.69% | -4.21% | 1.88% | 3.35% | 5.81% | 3.75% | 6.59% | 0.95% | 5.9% | -0.31% | -0.19% | 4.32%
2 | CCN1CCC(CC(=O)Nc2n[nH]c3nc(-c4cccs4)c(Br)cc23)CC1 | -0.99% | 0.5% | 6.29% | -0.25% | -0.04% | 15.4% | -4.33% | -1.72% | -0.34% | -1.06% | 0.14% | -2% | -2.77% | 9.68% | 11.1% | -7.55% | 4.72% | -0.98% | -0.2% | -0.5%
3 | CCn1c(-c2nonc2N)nc2c(C#CC(C)(C)O)nc(CN3CCCC3)cc21 | 14.5% | 27.6% | -5.13% | 2.54% | 3.85% | 0.78% | 0.68% | -1.37% | -0.75% | 6.45% | -0.03% | -0.24% | 1.81% | 2.79% | 3.96% | -0.12% | -4.05% | -0.98% | -1.32% | -2.07%
4 | O=C1Nc2ccc(C(=O)c3ccco3)cc2C1=Cc1cc(Cl)c(O)c(Cl)c1 | 54.8% | 14.5% | 18.8% | 6.01% | 11.2% | 3.8% | 15.5% | 21.3% | 59.7% | -6.13% | -0.93% | 3.56% | 9.55% | 2.1% | 3.01% | 38.9% | 85.3% | 1.92% | 6.27% | 4.97%
5 | CS(=O)(=O)Nc1ccc(N/C=C2\C(=O)Nc3ccccc32)cc1 | 50% | -3.2% | 6.3% | 1.48% | 6.73% | -2.8% | 8.01% | -2.57% | 1.32% | -1.22% | -3.83% | -2.97% | 0.17% | 0.36% | 2.36% | -2.85% | 6.96% | -0.49% | 1.32% | 5.97%
6 | Fc1cccc(COc2ccc(Nc3ncnc4cc(-c5ccc[nH]5)sc34)cc2Cl)c1 | 15.8% | 4.56% | 4.33% | 9.9% | 12.1% | 3.22% | 6.79% | -0.83% | 1.08% | 1.5% | 2.33% | -0.22% | 3.69% | 2.27% | 8.54% | 1.22% | 1.7% | 0.28% | 0.88% | 2.39%
7 | NS(=O)(=O)c1ccc(N/N=C2\C(=O)Nc3ccc(C(=O)NCCc4c[nH]cn4)cc32)cc1 | 63.7% | 0.68% | 6% | 10.9% | 18.1% | -1.33% | 33% | -0.78% | 1.4% | -4.27% | -0.45% | 5.46% | 12.1% | 1.64% | 3.16% | 1.59% | 10.1% | 1.35% | 2.72% | 5.55%
